Measurements reported in PubChem BioAssay (EPA / NIEHS).
Where “and” joins values, the source holds several entries; their conditions need not be identical. Equal entries are not always repeated. Inconclusive results are not listed. More than one record can exist for a structure, and the calls need not agree. Calls of active or inactive are those of the source. Rule for the calls, unless noted: active = hit-call score of the fitted dose curve at least 0.9, where 1 is the maximum; inconclusive = response in the unintended direction; inactive = score below 0.9.

Assays:
[1] = target: chicken Estrogen Receptor (ERa), ESR1 (gene 396099) (UniProt P06212); assay: ATG_chERa_XSP2: Attagene TRANS-FACTORIAL Multi-Species (XSP2) HepG2 Assay for chicken Estrogen Receptor (ERa) (AID 2283817);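 note: actives raise reporter signal above DMSO so AC50 reflects ER activation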
Sequence of chicken Estrogen Receptor (ERa), ESR1 (gene 396099) (P06212 whole entry, looked up, the tested form may be a part): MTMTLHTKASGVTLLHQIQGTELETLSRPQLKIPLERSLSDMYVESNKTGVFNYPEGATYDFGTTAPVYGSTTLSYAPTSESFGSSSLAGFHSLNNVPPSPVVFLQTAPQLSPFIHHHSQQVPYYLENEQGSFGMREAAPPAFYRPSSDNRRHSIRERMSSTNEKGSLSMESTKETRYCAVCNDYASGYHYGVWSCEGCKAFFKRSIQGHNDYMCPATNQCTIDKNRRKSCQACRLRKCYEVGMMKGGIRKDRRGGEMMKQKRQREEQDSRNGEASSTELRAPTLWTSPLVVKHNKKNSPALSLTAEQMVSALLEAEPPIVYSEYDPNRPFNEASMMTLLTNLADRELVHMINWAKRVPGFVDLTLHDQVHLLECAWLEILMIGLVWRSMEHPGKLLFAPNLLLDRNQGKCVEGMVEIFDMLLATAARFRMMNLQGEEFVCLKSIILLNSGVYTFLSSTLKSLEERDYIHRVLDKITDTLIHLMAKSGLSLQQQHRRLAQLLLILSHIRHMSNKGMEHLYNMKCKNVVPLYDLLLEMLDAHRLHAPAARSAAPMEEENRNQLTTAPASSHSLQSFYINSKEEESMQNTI
Procedure, shortened: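 Transiently transfected HepG2 cells expressing chimeric chicken ERa-GAL4 reporter units, dosed 24 h with 3 nM 6-alpha-fluorotestosterone and 1.5 nM norgestrel present. Reporter mRNA measured by RT-PCR and capillary electrophoresis; gain-of-signal fitted relative to DMSO.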

[2] = test system: zebrafish Estrogen Receptor (ER2a), gene 317734; assay: ATG_zfER2a_XSP2: Attagene TRANS-FACTORIAL Multi-Species (XSP2) HepG2 Assay for zebrafish Estrogen Receptor (ER2a) (AID 2283818);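 note: hits raise reporter mRNA so AC50 reflects activation of zebrafish ER2a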
Procedure, shortened: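 HepG2 cells transiently transfected with GAL4-UAS reporter units and chimeric zebrafish ER2a-Gal4, exposed 24 h; medium contains 3 nM 6-alpha-fluorotestosterone and 1.5 nM norgestrel. Reporter mRNA quantified by RT-PCR, HpaI digestion, capillary electrophoresis; gain versus DMSO.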

[3] = test system: chicken Androgen Receptor (AR), gene 422165; assay: ATG_chAR_XSP2: Attagene TRANS-FACTORIAL Multi-Species (XSP2) HepG2 Assay for chicken Androgen Receptor (AR) (AID 2283819);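 note: hits raise reporter mRNA above DMSO so potency is for activation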
Procedure, shortened: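 HepG2 cells transiently transfected with chicken AR–GAL4 chimeric reporter constructs, stimulated with 3 nM 6-alpha-fluorotestosterone plus 1.5 nM norgestrel, dosed 24 h. Reporter mRNA quantified by RT-PCR and capillary electrophoresis; gain of signal fitted versus DMSO.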

[4] = test system: frog Estrogen Receptor (ER), gene 398734; assay: ATG_frER1_XSP2: Attagene TRANS-FACTORIAL Multi-Species (XSP2) HepG2 Assay for frog Estrogen Receptor (ER) (AID 2283821);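 note: hits raise reporter mRNA above DMSO baseline so potency means agonist or activator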
Procedure, shortened: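 HepG2 cells transiently transfected with GAL4-UAS reporter units expressing a chimeric frog ER-Gal4 protein; 24 h exposure. Reporter mRNA quantified by RT-PCR, fluorescent labelling and capillary electrophoresis; gain of signal fitted against DMSO baseline.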

[5] = test system: zebrafish Estrogen Receptor (ER2b), gene 317733; assay: ATG_zfER2b_XSP2: Attagene TRANS-FACTORIAL Multi-Species (XSP2) HepG2 Assay for zebrafish Estrogen Receptor (ER2b) (AID 2283823);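 note: fitted upward as reporter gain over DMSO so potency reflects activation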
Procedure, shortened: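 Transcriptional induction measured as reporter mRNA (RT-PCR, fluorescent capillary electrophoresis) in transiently transfected HepG2 cells after 24 h dosing; DMSO served as negative control and baseline.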

[6] = test system: zebrafish Androgen Receptor (AR), gene 100005148; assay: ATG_zfAR_XSP2: Attagene TRANS-FACTORIAL Multi-Species (XSP2) HepG2 Assay for zebrafish Androgen Receptor (AR) (AID 2283825);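 note: hits raise reporter mRNA above DMSO so AC50 reflects agonist-type gain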
Procedure, shortened: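 Zebrafish AR–GAL4 chimera transiently expressed with GAL4-UAS reporter in HepG2 cells, co-stimulated with 3 nM 6-alpha-fluorotestosterone and 1.5 nM norgestrel; 24 h dosing, reporter mRNA read by RT-PCR/capillary electrophoresis versus DMSO.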

[7] = test system: frog Estrogen Receptor (ER2), gene 100174814; assay: ATG_frER2_XSP2: Attagene TRANS-FACTORIAL Multi-Species (XSP2) HepG2 Assay for frog Estrogen Receptor (ER2) (AID 2283828)
Procedure, shortened: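 HepG2 cells transiently transfected with multiplexed GAL4-UAS reporter units expressing chimeric frog ER2–Gal4 protein; reporter mRNA measured 24 h after chemical dosing by RT-PCR, fluorescent labeling and capillary electrophoresis. Gain-of-signal fitted relative to DMSO baseline.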

[8] = target: mouse Peroxisome Proliferator-activated Receptor gamma (PPARg), Pparg (gene 19016) (UniProt P37238); assay: ATG_mPPARg_XSP2: Attagene TRANS-FACTORIAL Multi-Species (XSP2) HepG2 Assay for mouse Peroxisome Proliferator-activated Receptor gamma (PPARg) (AID 2283830);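 note: hits are gains in reporter mRNA above DMSO so AC50 marks activation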
Sequence of mouse Peroxisome Proliferator-activated Receptor gamma (PPARg), Pparg (gene 19016) (P37238 whole entry, looked up, the tested form may be a part): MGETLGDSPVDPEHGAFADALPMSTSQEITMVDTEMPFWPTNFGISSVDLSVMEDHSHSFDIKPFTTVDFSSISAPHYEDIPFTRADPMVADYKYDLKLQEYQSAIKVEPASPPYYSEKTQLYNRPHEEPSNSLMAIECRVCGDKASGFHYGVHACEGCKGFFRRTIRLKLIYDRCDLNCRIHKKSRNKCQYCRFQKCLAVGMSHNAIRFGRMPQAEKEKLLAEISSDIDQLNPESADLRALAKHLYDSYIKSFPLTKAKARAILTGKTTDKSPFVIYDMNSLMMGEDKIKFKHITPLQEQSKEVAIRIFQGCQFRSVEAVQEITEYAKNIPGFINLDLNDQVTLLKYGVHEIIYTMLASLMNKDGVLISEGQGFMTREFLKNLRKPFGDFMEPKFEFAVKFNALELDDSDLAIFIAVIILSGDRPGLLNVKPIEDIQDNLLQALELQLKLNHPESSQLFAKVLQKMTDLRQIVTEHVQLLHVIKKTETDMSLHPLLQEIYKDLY
Procedure, shortened: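 HepG2 cells transiently transfected with GAL4-UAS reporter units for chimeric NR-Gal4 proteins including mouse PPARg, exposed 24 h; medium contained 3 nM 6-alpha-fluorotestosterone and 1.5 nM norgestrel. Reporter mRNA quantified by RT-PCR, HpaI digestion and capillary electrophoresis, vs DMSO.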

[9] = target: Nuclear receptor subfamily 1 group I member 2 (Mus musculus) (UniProt O54915); assay: ATG_mPXR_XSP2: Attagene TRANS-FACTORIAL Multi-Species (XSP1) HepG2 Assay for mouse Pregnane X Receptor (PXR) (AID 2283831)
Sequence of Nuclear receptor subfamily 1 group I member 2 (Mus musculus) (O54915 whole entry, looked up): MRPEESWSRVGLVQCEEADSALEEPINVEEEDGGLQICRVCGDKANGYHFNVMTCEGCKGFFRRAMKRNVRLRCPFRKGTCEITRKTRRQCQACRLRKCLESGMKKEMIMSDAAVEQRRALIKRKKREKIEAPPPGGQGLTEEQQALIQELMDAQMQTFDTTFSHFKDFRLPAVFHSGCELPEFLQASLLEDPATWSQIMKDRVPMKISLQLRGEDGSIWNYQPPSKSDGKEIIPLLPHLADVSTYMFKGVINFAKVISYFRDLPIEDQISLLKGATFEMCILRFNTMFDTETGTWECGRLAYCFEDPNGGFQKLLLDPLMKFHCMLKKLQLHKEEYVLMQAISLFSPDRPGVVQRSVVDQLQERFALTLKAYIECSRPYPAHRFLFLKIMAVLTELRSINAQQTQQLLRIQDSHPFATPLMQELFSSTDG
Procedure, shortened: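 Fluorescence signals from capillary electrophoresis of RT-PCR-amplified reporter mRNA give the readout, gain-of-signal versus DMSO. Transfected HepG2 cells, 24 h dosing, medium contained 3 nM 6-alpha-fluorotestosterone and 1.5 nM norgestrel.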

[10] = test system: zebrafish Peroxisome Proliferator-activated Receptor gamma (PPARg), gene 557037; assay: ATG_zfPPARg_XSP2: Attagene TRANS-FACTORIAL Multi-Species (XSP2) HepG2 Assay for zebrafish Peroxisome Proliferator-activated Receptor gamma (PPARg) (AID 2283833);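 note: actives increase reporter signal over DMSO so AC50 reflects activation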
Procedure, shortened: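 HepG2, transient MRTU transfection, 24 h compound; zfPPARg-GAL4 reporter mRNA by RT-PCR + capillary electrophoresis; gain-of-signal vs DMSO.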

[11] = ATG_M_61_XSP2: Attagene TRANS-FACTORIAL Multi-Species (XSP2) HepG2 Assay for M61 Transcription Factor (Internal Marker) (AID 2283835; active = hit-call score of the fitted dose curve at least 0.9, where 1 is the maximum; inactive = score below 0.9;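 note: active means a rise in signal above the DMSO baseline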)
Procedure, shortened: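 HepG2 cells transiently transfected with multiple GAL4-UAS reporter units; reporter mRNA measured 24 h after dosing by RT-PCR, fluorescent labelling and capillary electrophoresis. Medium contained 3 nM 6-alpha-fluorotestosterone and 1.5 nM norgestrel; internal marker, DMSO baseline.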

[12] = target: zebrafish Estrogen Receptor (ER1), esr1 (gene 259252) (UniProt P57717); assay: ATG_zfER1_XSP2: Attagene TRANS-FACTORIAL Multi-Species (XSP2) HepG2 Assay for zebrafish Estrogen Receptor (ER1) (AID 2283816)
Sequence of zebrafish Estrogen Receptor (ER1), esr1 (gene 259252) (P57717 whole entry, looked up, the tested form may be a part): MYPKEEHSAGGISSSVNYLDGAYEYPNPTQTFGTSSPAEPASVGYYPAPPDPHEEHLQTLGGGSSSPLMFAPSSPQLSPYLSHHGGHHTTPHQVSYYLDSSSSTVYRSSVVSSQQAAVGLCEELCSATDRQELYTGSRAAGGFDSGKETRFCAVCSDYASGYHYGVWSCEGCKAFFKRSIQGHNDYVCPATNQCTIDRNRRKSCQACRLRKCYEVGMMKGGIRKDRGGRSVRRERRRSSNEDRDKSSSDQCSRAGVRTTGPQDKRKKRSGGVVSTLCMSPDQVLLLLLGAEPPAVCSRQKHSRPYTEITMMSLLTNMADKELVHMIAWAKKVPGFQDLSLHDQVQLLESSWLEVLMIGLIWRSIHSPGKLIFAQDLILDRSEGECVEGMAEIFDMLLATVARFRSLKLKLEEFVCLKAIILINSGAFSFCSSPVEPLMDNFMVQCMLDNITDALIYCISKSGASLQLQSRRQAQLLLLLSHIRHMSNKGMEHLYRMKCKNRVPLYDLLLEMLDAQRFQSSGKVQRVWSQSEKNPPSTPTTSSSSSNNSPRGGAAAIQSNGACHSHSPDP
Procedure, shortened: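 HepG2 cells transiently transfected with a GAL4-UAS reporter and a chimeric zebrafish ER1-Gal4 construct, dosed 24 h. Reporter mRNA quantified by RT-PCR, labelling, HpaI digestion and capillary electrophoresis, relative to DMSO.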

[13] = target: Peroxisome proliferator-activated receptor gamma (Homo sapiens) (UniProt P37231); assay: ATG_hPPARg_XSP2: Attagene TRANS-FACTORIAL Multi-Species (XSP2) HepG2 Assay for human Peroxisome Proliferator-activated Receptor gamma (PPARg) (AID 2283829);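 note: actives raise reporter mRNA above DMSO so AC50 reflects PPARg activation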
Sequence of Peroxisome proliferator-activated receptor gamma (Homo sapiens) (P37231 whole entry, looked up, the tested form may be a part): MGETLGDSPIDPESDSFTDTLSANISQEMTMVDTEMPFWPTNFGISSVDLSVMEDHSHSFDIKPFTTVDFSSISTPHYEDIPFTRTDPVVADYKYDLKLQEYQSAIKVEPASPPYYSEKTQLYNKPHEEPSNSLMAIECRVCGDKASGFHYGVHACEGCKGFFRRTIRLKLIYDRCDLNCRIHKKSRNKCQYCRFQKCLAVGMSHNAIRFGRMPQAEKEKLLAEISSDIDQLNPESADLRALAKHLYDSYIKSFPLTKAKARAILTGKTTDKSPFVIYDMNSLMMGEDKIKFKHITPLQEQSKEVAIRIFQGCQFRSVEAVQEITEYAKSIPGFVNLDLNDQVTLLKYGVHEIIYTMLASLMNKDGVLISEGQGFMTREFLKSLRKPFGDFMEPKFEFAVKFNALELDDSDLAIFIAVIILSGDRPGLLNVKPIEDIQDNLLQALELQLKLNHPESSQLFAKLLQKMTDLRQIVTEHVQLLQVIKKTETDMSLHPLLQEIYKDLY
Procedure, shortened: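 Human HepG2 cells carried transiently transfected Gal4 reporter units and were treated with chemical for 24 h alongside androgen-receptor stimulants (3 nM 6-alpha-fluorotestosterone, 1.5 nM norgestrel). Reporter transcripts were detected by RT-PCR with capillary electrophoresis, analysed in the positive direction against DMSO.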

[14] = target: zebrafish Thyroid Hormone Receptor alpha (TRa), thraa (gene 30670) (UniProt Q98867); assay: ATG_zfTRa_XSP2: Attagene TRANS-FACTORIAL Multi-Species (XSP1) HepG2 Assay for zebrafish Thyroid Hormone Receptor alpha (TRa) (AID 2283832);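 note: actives raise zebrafish TRa-Gal4 reporter transcript above DMSO baseline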
Sequence of zebrafish Thyroid Hormone Receptor alpha (TRa), thraa (gene 30670) (Q98867 whole entry, looked up, the tested form may be a part): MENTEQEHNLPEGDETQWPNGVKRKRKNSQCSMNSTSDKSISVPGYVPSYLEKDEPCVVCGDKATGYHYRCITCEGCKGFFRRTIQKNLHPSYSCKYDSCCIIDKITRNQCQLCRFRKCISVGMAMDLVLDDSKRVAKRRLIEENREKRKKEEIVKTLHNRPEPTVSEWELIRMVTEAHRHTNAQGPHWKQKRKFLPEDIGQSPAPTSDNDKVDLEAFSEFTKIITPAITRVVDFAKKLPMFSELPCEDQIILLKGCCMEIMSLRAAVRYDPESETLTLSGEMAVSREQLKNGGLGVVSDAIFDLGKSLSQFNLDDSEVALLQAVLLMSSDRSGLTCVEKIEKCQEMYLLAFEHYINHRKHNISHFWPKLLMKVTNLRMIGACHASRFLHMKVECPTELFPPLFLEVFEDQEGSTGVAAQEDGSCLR
Procedure, shortened: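 HepG2 transiently transfected with GAL4-UAS reporter units and chimeric zebrafish TRa-Gal4; reporter mRNA quantified after 24 h dosing by RT-PCR, HpaI digestion and capillary electrophoresis fluorescence. Gain of signal vs DMSO; XSP2 medium contains 3 nM 6-alpha-fluorotestosterone, 1.5 nM norgestrel.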

[15] = test system: turtle Thyroid Hormone Receptor, alpha (TRa), gene 101949057; assay: ATG_trTRa_XSP2: Attagene TRANS-FACTORIAL Multi-Species (XSP1) HepG2 Assay for turtle Thyroid Hormone Receptor, alpha (TRa) (AID 2283834);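 note: hits raise reporter mRNA over the DMSO baseline so AC50 marks activators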
Procedure, shortened: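 Multiplexed TRANS reporter assay; HepG2 carrying NR-Gal4 constructs treated 24 h. mRNA of the GAL4-UAS reporter quantified via labelled RT-PCR fragments on a genetic analyzer, vs DMSO negative control.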

[16] = target: zebrafish Thyroid Hormone Receptor beta (TRb), thrb (gene 30607) (UniProt Q9PVE4); assay: ATG_zfTRb_XSP2: Attagene TRANS-FACTORIAL Multi-Species (XSP1) HepG2 Assay for zebrafish Thyroid Hormone Receptor beta (TRb) (AID 2283836);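 for AC50: potency for induction of reporter signal above DMSO so agonist direction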
Sequence of zebrafish Thyroid Hormone Receptor beta (TRb), thrb (gene 30607) (Q9PVE4 whole entry, looked up, the tested form may be a part): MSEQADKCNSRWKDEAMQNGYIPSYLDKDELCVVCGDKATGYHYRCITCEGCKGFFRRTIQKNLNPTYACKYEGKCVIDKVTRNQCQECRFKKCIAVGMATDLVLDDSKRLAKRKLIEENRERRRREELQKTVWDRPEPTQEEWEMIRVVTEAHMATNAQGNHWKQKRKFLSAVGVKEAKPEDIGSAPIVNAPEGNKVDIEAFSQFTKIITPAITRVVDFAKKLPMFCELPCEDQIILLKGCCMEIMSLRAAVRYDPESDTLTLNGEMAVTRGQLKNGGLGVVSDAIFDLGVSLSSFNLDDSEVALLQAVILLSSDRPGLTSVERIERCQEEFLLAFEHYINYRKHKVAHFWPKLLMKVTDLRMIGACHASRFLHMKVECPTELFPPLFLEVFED
Procedure, shortened: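 HepG2 cells transiently transfected with chimeric zebrafish TRb-GAL4 reporter units, dosed 24 h with 3 nM 6-alpha-fluorotestosterone and 1.5 nM norgestrel present. Reporter mRNA quantified by RT-PCR and capillary electrophoresis; gain fitted against DMSO.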

[17] = ATG_M_19_XSP2: Attagene TRANS-FACTORIAL Multi-Species (XSP2) HepG2 Assay for M32 Transcription Factor (Internal Marker) (AID 2283822)
Procedure, shortened: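 Internal background marker in a multi-species nuclear receptor TRANS panel: transfected HepG2 cells exposed 24 h, with 3 nM 6-alpha-fluorotestosterone and 1.5 nM norgestrel present. Readout is RT-PCR of reporter transcripts resolved by capillary electrophoresis, gain-of-signal versus DMSO.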

[18] = target: Estrogen receptor (Homo sapiens) (UniProt P03372); assay: ATG_hERa_XSP2: Attagene TRANS-FACTORIAL Multi-Species (XSP2) HepG2 Assay for human Estrogen Receptor (ERa) (AID 2283827)
Sequence of Estrogen receptor (Homo sapiens) (P03372 whole entry, looked up, the tested form may be a part): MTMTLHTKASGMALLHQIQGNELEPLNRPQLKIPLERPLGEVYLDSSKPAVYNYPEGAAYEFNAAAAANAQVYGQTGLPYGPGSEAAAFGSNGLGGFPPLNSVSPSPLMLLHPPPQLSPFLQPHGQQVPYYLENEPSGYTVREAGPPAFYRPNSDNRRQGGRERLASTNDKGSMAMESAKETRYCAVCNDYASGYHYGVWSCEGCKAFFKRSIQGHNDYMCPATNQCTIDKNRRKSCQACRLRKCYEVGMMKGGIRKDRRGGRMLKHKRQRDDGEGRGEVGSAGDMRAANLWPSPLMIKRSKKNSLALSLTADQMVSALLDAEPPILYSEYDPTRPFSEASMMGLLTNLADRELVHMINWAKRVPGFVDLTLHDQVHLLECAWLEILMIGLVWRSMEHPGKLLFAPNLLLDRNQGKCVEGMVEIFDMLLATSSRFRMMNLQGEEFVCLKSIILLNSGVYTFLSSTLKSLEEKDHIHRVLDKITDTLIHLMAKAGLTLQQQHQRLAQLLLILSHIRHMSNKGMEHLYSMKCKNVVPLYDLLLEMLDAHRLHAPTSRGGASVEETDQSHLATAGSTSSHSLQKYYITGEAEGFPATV
Procedure, shortened: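 HepG2 cells transiently transfected with multiplexed GAL4-UAS reporters driven by chimeric receptor-Gal4 proteins, dosed 24 h with 3 nM 6-alpha-fluorotestosterone and 1.5 nM norgestrel present. Reporter mRNA by RT-PCR and capillary electrophoresis; gain-of-signal fit versus DMSO.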

[19] = target: human Androgen Receptor (AR), AR (gene 367) (UniProt P10275); assay: ATG_hAR_XSP2: Attagene TRANS-FACTORIAL Multi-Species (XSP2) HepG2 Assay for human Androgen Receptor (AR) (AID 2283820)
Sequence of human Androgen Receptor (AR), AR (gene 367) (P10275 whole entry, looked up, the tested form may be a part): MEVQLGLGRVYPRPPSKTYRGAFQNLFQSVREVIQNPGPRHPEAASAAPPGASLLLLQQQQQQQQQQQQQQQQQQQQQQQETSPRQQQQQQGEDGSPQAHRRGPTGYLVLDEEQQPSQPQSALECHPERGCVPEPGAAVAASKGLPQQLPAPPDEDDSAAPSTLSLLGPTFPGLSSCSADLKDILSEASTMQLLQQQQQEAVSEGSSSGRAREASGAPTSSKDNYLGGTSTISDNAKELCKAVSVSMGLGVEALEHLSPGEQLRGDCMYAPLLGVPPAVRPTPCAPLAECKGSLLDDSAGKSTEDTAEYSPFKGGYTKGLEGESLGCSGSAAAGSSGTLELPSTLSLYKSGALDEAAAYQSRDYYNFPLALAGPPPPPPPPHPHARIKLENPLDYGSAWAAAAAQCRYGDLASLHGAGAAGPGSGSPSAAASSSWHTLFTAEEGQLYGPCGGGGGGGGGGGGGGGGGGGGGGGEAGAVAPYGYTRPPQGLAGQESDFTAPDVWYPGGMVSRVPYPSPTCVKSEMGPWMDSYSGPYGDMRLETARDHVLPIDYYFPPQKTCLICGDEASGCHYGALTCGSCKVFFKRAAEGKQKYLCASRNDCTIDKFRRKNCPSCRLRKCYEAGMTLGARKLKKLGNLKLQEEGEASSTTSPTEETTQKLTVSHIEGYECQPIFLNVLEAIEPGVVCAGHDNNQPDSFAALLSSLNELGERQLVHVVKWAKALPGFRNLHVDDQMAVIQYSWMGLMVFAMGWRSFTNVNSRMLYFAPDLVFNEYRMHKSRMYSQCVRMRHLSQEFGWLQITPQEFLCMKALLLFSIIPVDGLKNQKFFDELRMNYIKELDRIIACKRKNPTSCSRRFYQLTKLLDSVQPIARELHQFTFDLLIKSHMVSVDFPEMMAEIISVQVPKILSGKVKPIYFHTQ
Procedure, shortened: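 HepG2 cells transiently transfected with GAL4-UAS reporter units driven by chimeric NR-Gal4 proteins, stimulated with 3 nM 6-alpha-fluorotestosterone plus 1.5 nM norgestrel. Reporter mRNA quantified 24 h after dosing by RT-PCR and capillary electrophoresis; gain-of-signal versus DMSO.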

[20] = test system: frog Androgen Receptor (AR), gene 399456; assay: ATG_frAR_XSP2: Attagene TRANS-FACTORIAL Multi-Species (XSP2) HepG2 Assay for frog Androgen Receptor (AR) (AID 2283824);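 note: actives raise reporter signal above DMSO so AC50 reflects agonist-like induction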
Procedure, shortened: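 HepG2 cells transiently transfected with GAL4-UAS reporter units and frog (Xenopus laevis) AR-Gal4 chimera; reporter mRNA measured 24 h after dosing by RT-PCR and capillary electrophoresis. Gain of signal fitted relative to DMSO baseline.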

Measured: AC50

CCCCC(CC)COC(=O)c1ccccc1C(=O)O (stereo not given)
active: [1] 27.2 µM | [4] 4.22 µM | [5] 48.9 µM | [7] 33.2 µM | [8] 18.2 µM | [9] 3.81 µM | [10] 59.8 µM
inactive: [2] | [3] | [6] | [11]

CC(C)(c1ccc(O)cc1)c1ccc(O)cc1
inactive: [7] | [13] | [8] | [10] | [15] | [11] | [16]
active: [12] 2.53 µM | [1] 0.501 µM | [2] 2.65 µM | [4] 2.64 µM | [5] 2.08 µM | [14] 12.7 µM

CCN(Cc1c(F)cccc1Cl)c1c([N+](=O)[O-])cc(C(F)(F)F)cc1[N+](=O)[O-]
inactive: [12] | [3] | [4] | [17] | [13] | [8] | [14] | [10] | [15] | [16]
active: [12] 6.69 µM | [1] 2.59 µM and 795 nM | [5] 10.2 µM and 4.04 µM | [18] 1.49 µM and 1.53 µM | [7] 10.1 µM and 2.8 µM | [9] 284 nM and 656 nM

CC1(C)C(C=C(Cl)Cl)C1C(=O)OCc1cccc(Oc2ccccc2)c1 (stereo not given)
active: [1] 4.5 µM | [2] 18.6 µM | [5] 100 µM | [18] 7.48 µM | [7] 34.8 µM | [9] 3.06 µM
inactive: [3] | [19] | [4] | [17] | [20] | [14] | [10] | [15]

C=CCOC(Cn1ccnc1)c1ccc(Cl)cc1Cl (stereo not given)
active: [13] 82.2 µM | [8] 100 µM | [9] 1.34 µM
inactive: [12] | [1] | [2] | [4] | [5] | [7] | [10] | [11] | [16]

N[C@@H](Cc1cc(I)c(Oc2ccc(O)c(I)c2)c(I)c1)C(=O)O
inactive: [12] | [1] | [2] | [4] | [5] | [6] | [7] | [13] | [8] | [10] | [11]
active: [12] 5.09 µM | [1] 4.3 µM | [2] 3.71 µM | [4] 3.68 µM | [5] 4.9 µM | [18] 351 nM and 1.72 µM | [7] 4.9 µM | [13] 6.33 µM | [8] 3.89 µM | [9] 22.7 µM | [14] 0.534 nM and 449 nM | [15] 0.636 nM and 73.3 nM | [16] 0.339 nM and 77 nM

CN(C)C(=O)Nc1ccc(Cl)c(Cl)c1
inactive: [12] | [2] | [4] | [7] | [13] | [8] | [9] | [14] | [10] | [15] | [11] | [16]
active: [1] 32.9 µM and 10.6 µM | [2] 24.9 µM | [4] 19.6 µM | [5] 130 µM and 65.2 µM | [18] 47.1 µM and 48.1 µM | [7] 33.8 µM | [8] 100 µM | [9] 6.9 µM
